Source: PubChem (NMMLSC)
This is a sample that favours compounds with a hit; in the whole collection about 1.2% have one here.
LAP4-GFP MLPCN: modulators of TOR pathway LAP4-GFP in S. cerevisiae; S. cerevisiae LAP4-GFP multiplex, flow cytometry GFP, 3 h; median GFP as percent of DMSO wells; GFP response vs DMSO, % at 10 µM; actives 0.34% (n = 320,000); AID 2023;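 active = GFP response vs DMSO above a set limit, about the screen mean plus 3 SD, cut at about 150% in these data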
AGP1-GFP MLPCN: alters AGP1-GFP fluorescence in TOR pathway yeast screen. S. cerevisiae AGP1-GFP multiplex flow cytometry, 3 h; GFP as percent of DMSO wells. GFP response vs DMSO, % at 10 µM. actives 0.02% (n = 320,000). AID 2066;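 active = GFP response relative to DMSO above a set limit, near screen average plus 3 SD, cut at about 150% in these data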;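 also: median GFP channel fluorescence of the gated AGP1 strain per well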
DSG3 Ab inh: human desmoglein-3 autoantibody binding inhibition. binding (percent of control), % at 10 µM. DSG3-coupled beads, scFv-anti-DSG3-GFP binding, flow cytometry; stronger effect = lower value. AID 588358. actives 0.48% (n = 310,000);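 active = binding more than 3 SD below its plate's average and above zero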;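 also: hits lower antibody fragment binding to DSG3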
MEP2 TOR yeast: modulators of TOR pathway MEP2-GFP in S. cerevisiae; GFP response vs DMSO, % at 10 µM; actives 0.51% (n = 330,000); AID 2016; S. cerevisiae MEP2-GFP strain, flow cytometry GFP, 3 h; 100% = DMSO control level;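 active = GFP response versus DMSO above a set limit, roughly screen mean plus 3 SD, cut at about 180% in these data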;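 also: median GFP fluorescence of the barcode-gated MEP2-GFP cells per well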
CIT2-GFP yeast: alters CIT2-GFP fluorescence in TOR pathway yeast screen | S. cerevisiae CIT2-GFP strain, flow cytometry, 3 h; 100 means same as DMSO wells | GFP response vs DMSO, % at 10 µM | actives 0.065% (n = 320,000) | AID 2029;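 active = GFP response relative to DMSO above a set limit, near the screen mean plus 3 SD, cut at about 150% in these data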;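 also: ratio of well median GFP fluorescence to mean of DMSO wells on the plate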
RPL19A TOR yeast: modulators of TOR pathway RPL19A-GFP in S. cerevisiae. actives 0.3% (n = 330,000). AID 2025. S. cerevisiae RPL19A-GFP strain, flow cytometry, 3 h; stronger effect = lower value. percent response vs DMSO, % at 10 µM;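 active = percent response vs DMSO below 50%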;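 also: median channel GFP fluorescence of the barcoded RPL19A-GFP strain; ratio of sample median GFP to plate DMSO average so 100% = DMSO; lower means less RPL19A-GFP as with rapamycin TOR inhibition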
LAP4 cherry2: second confirmation of modulators of TOR reporter LAP4-GFP in yeast; shares compounds with LAP4-GFP MLPCN; S. cerevisiae LAP4-GFP strain, flow cytometry GFP, 3 h; GFP response vs DMSO, % at 10 µM; actives 20% (n = 590); AID 2621;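 active = GFP signal as percent of the solvent control above about 150%, meaning raised reporter expression, limit read from the data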;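 also: ratio of well median GFP fluorescence to plate DMSO mean so 100% = DMSO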
MEP2-GFP pick2: yeast MEP2-GFP modulation, second cherry pick; shares compounds with LAP4-GFP MLPCN; GFP response vs DMSO, % at 10 µM; actives 10% (n = 590); AID 2622; S. cerevisiae MEP2-GFP strain, flow cytometry GFP, 3 h;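 active = GFP signal above 150% of the solvent control wells, that is a rise of more than half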;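 also: median channel GFP fluorescence of all gated yeast cells per well; ratio of median GFP to plate DMSO average so 100% = DMSO level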
RPL19A GFP CP2: reconfirmed modulator of RPL19A-GFP TOR reporter in yeast | shares compounds with LAP4-GFP MLPCN | S. cerevisiae RPL19A-GFP strain, flow cytometry GFP, 3 h; stronger effect = lower value; 100% means same as DMSO wells | GFP response vs DMSO, % at 10 µM | actives 3% (n = 590);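 active = under 65% GFP response relative to DMSO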;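 also: median GFP channel fluorescence per well over the all cells gate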
CIT2 GFP CP2: second confirmation of modulators of TOR reporter CIT2-GFP in yeast; shares compounds with LAP4-GFP MLPCN; S. cerevisiae CIT2-GFP strain, flow cytometry GFP, 3 h; DMSO control wells read 100%; GFP response vs DMSO, % at 10 µM; actives 8% (n = 590); AID 2624;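 active = GFP response vs DMSO above about 150%, limit read from the data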;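 also: median green fluorescence per well over all gated yeast cells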
AGP1 GFP CP2: reconfirmed modulator of AGP1-GFP TOR reporter in yeast | shares compounds with LAP4-GFP MLPCN | S. cerevisiae AGP1-GFP strain, flow cytometry GFP, 3 h | percent response vs DMSO, % at 10 µM | 590 tested, under 10 active;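 active = over 150 percent of DMSO response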;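 also: median GFP channel fluorescence over all cells without mother daughter split; sample median GFP divided by mean DMSO control so 100% equals DMSO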
s288c autofluor: yeast s288c autofluorescence artifact, counter-screen; 610 tested, under 10 active; S. cerevisiae s288c, 520 nm autofluorescence, flow cytometry, 3 h; stronger effect = higher value; zero means same as solvent-only cells; shares compounds with LAP4-GFP MLPCN; AID 2757; fluorescence change (kMESF span) at 33 µM;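 active = fluorescence span over the dose series, or activity score, above about 33, limit read from the data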
s288c autofl DR: yeast s288c autofluorescence artifact in dose response | shares compounds with LAP4-GFP MLPCN | S. cerevisiae s288c parental, compound autofluorescence, flow cytometry, 3 h | fluorescence change (span) at 33 µM | 110 tested, under 10 active;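 active = fluorescence change span, or the activity score built from it, above 25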
TORC1 bypass: compounds blocking wildtype yeast growth but not TORC1 bypass cells. shares compounds with LAP4-GFP MLPCN. S. cerevisiae BY4741 spot growth rating, 48-72 h; stronger effect = lower value. growth rating (0-3) at 30 µM. 120 tested, under 10 active;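 active = growth rating at most 1 for wild type yeast while the TORC1 bypass strain still grows fully, rated 3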
* = called active by the depositor; · = no result shown.

SMILES | LAP4-GFP MLPCN | AGP1-GFP MLPCN | DSG3 Ab inh | MEP2 TOR yeast | CIT2-GFP yeast | RPL19A TOR yeast | s288c autofluor | others
COC(=O)c1sccc1S(=O)(=O)N1CCCC(N(C)CCc2ccccn2)C1 (configuration not stated) | 81 | 94 | · | 82 | 93 | 98 | ·
O=C1Nc2ccccc2/C1=C\C(=O)c1ccccc1 | 226* | 85 | 113 | 91 | 80 | 80 | 0.4
COc1ccc(-c2cc(C(F)(F)F)nc(S(C)(=O)=O)n2)cc1 | 155* | 114 | 87 | 146 | 84 | 97 | 0.62
Cc1ccccc1NC(=O)CC(=O)c1ccccc1 | 92 | 94 | 103 | 108 | 101 | 100 | · | LAP4 cherry2=105;MEP2-GFP pick2=111;RPL19A GFP CP2=102;CIT2 GFP CP2=100;AGP1 GFP CP2=100
CCC(C)N(CC(=O)Nc1cccc(C)c1C)C(=O)CCl (configuration not stated) | 107 | 108 | 100 | 110 | 103 | 98 | ·
Cc1cccc2c1NC(=O)/C2=C\C(=O)c1cccs1 | 185* | 82 | 97 | 90 | 77 | 88 | -0.11
COC(=O)c1c(NC(=O)C(C)C)sc(C(=O)N2CCOCC2)c1C | 95 | 101 | · | 105 | 114 | 104 | ·
CC(=O)Nc1ncnc2c1c(-c1ccc(Cl)cc1)nn2C(C)(C)C | 146 | 85 | 106 | 88 | 55 | 64 | -0.91 | LAP4 cherry2=113;MEP2-GFP pick2=107;RPL19A GFP CP2=59*;CIT2 GFP CP2=68;AGP1 GFP CP2=79;s288c autofl DR=0.14;TORC1 bypass=3
O=C(c1cccc(S(=O)(=O)N2CCOCC2)c1)N1CCN(c2ncccn2)CC1 | · | · | 104 | · | · | · | ·
COc1ccc(CNn2c(-c3cccs3)nc3ccccc3c2=O)cc1OC | 102 | 93 | 100 | 100 | 82 | 96 | ·
CN1C(=O)[C@@H]2C[C@@]3([C@@]45C[C@H]6C(=O)N(C)[C@@H](Cc7ccccc7)C(=O)N6[C@@H]4Nc4ccccc45)c4ccccc4N[C@H]3N2C(=O)[C@@H]1Cc1ccccc1 | 155* | 94 | 95 | 94 | 129 | 99 | · | LAP4 cherry2=97;MEP2-GFP pick2=96;RPL19A GFP CP2=103;CIT2 GFP CP2=108;AGP1 GFP CP2=100
Cc1ccc(C(=O)NNC(=S)NC(=O)COc2ccccc2)cc1 | 275* | 91 | 125 | 130 | 97 | 101 | -5.3 | s288c autofl DR=0.68;TORC1 bypass=3
Cc1ccc(-c2nc3cc(Cl)ccc3o2)cc1 | 102 | 111 | · | 103 | 108 | 106 | ·
COc1ccc(C(=O)NC2CCN(C(=S)Nc3ccccc3C)CC2)cc1 | 98 | 98 | 105 | 103 | 100 | 98 | ·
